HCMV UL50-53 inh: cytomegalovirus nuclear egress complex inhibition. HTRF UL50-UL53 interaction, normalized percent inhibition. inhibition, % (test concentration not listed). hit rate 0.15% among 190,000. AID 1918969; in the data active means inhibition above about 27%, passing the limit was not always enough
Sa growth 42C: S. aureus growth inhibition; S. aureus RN4220 growth, OD600, 20 h, 42 °C; hits give low values; relative growth, % (test concentration not listed); hit rate 0.53% among 170,000; AID 720641;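 active means relative growth at most 50% at the other temperature and 20+ points below 30 °C, or under 10% at both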
Sa helicase inh: blocks Staphylococcus aureus DNA helicase; hit rate 0.05% among 120,000; inhibition, % (test concentration not listed); AID 485395; purified S. aureus helicase, fluorescence unwinding assay; in the data active means inhibition above about 25%, passing the limit was not always enough;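 further: 0% = mean of negative control wells and 100% = mean of positive control wells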
An asterisk follows results filed as active; · = not tested or not shown. This is one part of a sample in which hits are shown more often than they occur.

SMILES | HCMV UL50-53 inh | Sa growth 42C | Sa helicase inh
COc1ccc(N2C(=O)C(F)(F)C2c2ccccc2)cc1 (stereo unspecified) | -8 | · | -7
C=CC(=O)Nc1cccc(Oc2ccnc3[nH]ccc23)c1 | 33* | · | ·
Cc1ccc(C)c(-c2nnc(NC(=O)c3cccc(S(C)(=O)=O)c3)o2)c1 | 3 | 5.5* | 12
Cc1ccc(C(=O)c2c(N)c(C(=O)Nc3cccc(F)c3)c3ccccn23)cc1 | -9 | · | ·
Cc1nc2c(C(=O)NCc3ccccc3)c[nH]n2c(=O)c1Cl | · | 94 | 6
O=C1c2cccnc2C(=O)N1Cc1ccc(S(=O)(=O)N2CCN(Cc3ccccc3)CC2)cc1 | -12 | · | ·
Cc1ccc2c(CSc3cccc[n+]3[O-])cc(=O)oc2c1 | -29 | 94 | 1
Cc1ccc(S(=O)(=O)NCC(c2ccc(N(C)C)cc2)N(C)C)cc1 (stereo unspecified) | 15 | 105 | 4
Cc1cccc(C2=NN3C(=N)/C(=C\c4ccc5c(c4)OCO5)C(=O)N=C3S2)c1 | -32 | 50 | 6
CCCN=c1cc(-c2ccccc2)oc2ccc(C)cc12 | · | 109 | 65*
CCCCn1cnc2cc(NCc3ccc(Br)cc3)ccc21 | · | 7.6* | 6
O=C(CSc1nnc(CNC(=O)c2ccco2)n1-c1cccc(C(F)(F)F)c1)Nc1ccc(F)cc1 | -41 | 86 | 4
COc1ccc2nc(Nc3sc4c(c3C(N)=O)CCCC4)sc2c1 | -19 | · | ·
C=CCn1cnnc1SCC(=O)NCc1cc(C)c(O)c(C)c1 | -1 | 100 | 4
COC(=O)c1cc(=O)[nH]c(=S)[nH]1 | -7 | 94 | -13
COc1ccc2cc3cc(C(=O)NCc4cc(Br)ccc4OC)oc3nc2c1 | 6 | 107 | -30
CC1CC1C(=O)OCC(=O)Nc1ccccc1Br (stereo unspecified) | -30 | 90 | 32
O=C(Cc1ccccc1Br)N1CCC(c2nc(-c3ccccc3)no2)CC1 | -6 | · | ·
S=c1nc(-c2cccs2)cn[nH]1 | -98 | 39* | -2
Cc1ccccc1Cn1nnc2c(=O)[nH]c(C3CCN(C(=O)c4ccccc4)CC3)nc21 | -2 | 3.5* | ·
CCC(CO)n1c(SCc2ccc(C#N)cc2)nc2cc(OC)c(OC)cc2c1=O (stereo unspecified) | -8 | 96 | -6
O=C(/C=C(\O)c1ccccc1)C(F)(F)C(F)F | -7 | -0.8* | 3
CC(CNC(=S)Nc1cccc(Cl)c1)CSc1ccc(Cl)cc1 (stereo unspecified) | · | -0.4* | 4
O=C(O)C(=O)/C=C(\O)c1ccccc1 | -12 | 93 | ·
CCCCCCNC(=O)n1cc(F)c(=O)[nH]c1=O | 4 | 1.1* | ·
SMILES | HCMV UL50-53 inh | Sa growth 42C | Sa helicase inh
Nc1cccc(-c2cnco2)c1 | 4 | 98 | ·
C=CCNc1nc(OC(C(F)(F)F)C(F)(F)F)nc(N2CCOCC2)n1 | -17 | · | ·
CCCc1cc(=O)n2[nH]cc(-c3ccc(Cl)cc3)c2n1 | 1 | -0.6* | 36
CCCNC(=O)Cc1c(C)nc2nc(-c3ccc(C(C)(C)C)cc3)nn2c1C | -14 | · | ·
CCN(C(=O)Cc1c(C(=O)O)[nH]c2ccc(Cl)cc12)c1ccc(C)c(C)c1 | · | 80 | 6
O/N=C/c1c(Cl)nc2sccn12 | -9 | · | ·
Oc1cccc(N=Cc2cc(Br)ccc2O)c1 | -2 | 32* | -10
CC(=O)N1N=C(c2cccc(C)c2)OC1c1ccccc1C (stereo unspecified) | -22 | 22 | 2
Cc1ccccc1NC(=O)C1CCN(c2ncnc3onc(C)c23)CC1 | -1 | · | ·
Cc1cc(NC(=O)c2ccc(N3C(=O)CCC3=O)cc2)nc2c1c(=O)oc1ccccc12 | 17 | 0.1* | -11
CC1CCC(NC(=O)C2CCCN(C(=O)c3cc(-c4ccncc4)n[nH]3)C2)CC1 (stereo unspecified) | -14 | · | ·
COc1cccc2sc(Nc3sc4c(c3C(N)=O)CCCC4)nc12 | · | 1.1* | -2
O=C1CC(=O)N(Cc2cccs2)C(=O)N1 | -5 | 98 | -4
Cc1cccc(Cn2nnc3c(=O)[nH]c(C4CCN(C(=O)c5ccc(F)cc5)CC4)nc32)c1 | 11 | 2.7* | ·
Cc1onc(-c2c(Cl)cccc2Cl)c1C(=O)NC1C(=O)N2C1SC(C)(C)C2C(=O)O (stereo unspecified) | -10 | · | ·
Cc1ccc2c(c1)sc1nc(C)c(S(=O)(=O)Nc3cccc(C)c3C)c(=O)n12 | -26 | · | ·
N#CSc1sc(N)nc1-c1ccccc1 | 0 | 0.1* | 19
O=C(NCc1ccccc1)c1cccc(NC(=O)c2nnc(COc3ccccc3)s2)c1 | -4 | · | ·
COc1cc(/C=C2\C(=O)N(c3ccc(Cl)c(C(=O)O)c3)N=C2C)cc(OC)c1OC | 63* | · | ·
CCOC(=O)c1cn(Cc2ccc(C)cc2C)c2nc(C)ccc2c1=O | 5 | · | ·
CCOc1ccc(Cn2nnc3c(=O)[nH]c(C4CCN(C(=O)c5ccccc5)CC4)nc32)cc1 | -1 | -0.3* | ·
O=C(O)CCc1nc2ccc(C(=O)O)cc2[nH]1 | · | 82 | -10
CCCc1cc(=O)n2[nH]c(NC(=O)C(c3ccccc3)c3ccccc3)nc2n1 | -9 | 103 | 35
O=C(O)CC(NC(=O)c1ccccc1Cl)c1ccccc1 (stereo unspecified) | -3 | 106 | -4
C[n+]1ccc(/C=C/c2ccccc2F)c2ccccc21 | · | 7 | 25
SMILES | HCMV UL50-53 inh | Sa growth 42C | Sa helicase inh
[N-]=[N+]=c1c(=O)ccc2c(=O)c3ccccc3c(=O)c1=2 | -128 | 6.1* | 13
CCC(=O)NC(c1ccco1)c1cc(Cl)c2cccnc2c1O (stereo unspecified) | · | 72 | 5
COCCn1c(=NC(=O)c2cccs2)sc2cc(C(=O)OC)ccc21 | -7 | · | 15
O=C(Nc1ncn(Cc2ccccc2)n1)c1cc([N+](=O)[O-])cc([N+](=O)[O-])c1 | -176 | · | ·
Cc1c(C)c(C)c(C#CCO)c(C)c1C | -26 | 3.2* | -13
CCn1nc(C)c(CCN(C)C(=O)Nc2ccc(Br)cc2F)c1C | -16 | · | ·
COc1cccc2c1C(=O)c1c(O)c3c(c(O)c1C2=O)C[C@@](O)(C(=O)CO)CC3OC1CC(N)C(O)C(C)O1 (stereo partly specified) | -163 | · | ·
NC(CCO)c1cccc(C(F)(F)F)c1 (stereo unspecified) | 6 | · | ·
CC(CCc1ccccc1)NC(=O)C(C)N1CCN(C(=O)c2ccccc2)CC1 (stereo unspecified) | -9 | 103 | 4
Cc1nn(-c2ccccc2)c2[nH]cc(C(=O)Nc3ccccc3)c(=O)c12 | -31 | 8.8* | 5
CCOC(=O)NS(=O)(=O)c1ccccc1 | -1 | 91 | 9

High-throughput results deposited in PubChem BioAssay by ICCB-Longwood Screening Facility, Harvard Medical School.
